According to the OligoGym collection:

These sequences were tested against OTP (assay: pooled miR-30 sensor sort-seq; sequence = guide strand). Details: shRNA.
Note: reference of the scale not given here.

Sequence | sensor-assay potency score (higher = more potent)
TGTCCCTTGAACACGTCCGTGT | -0.222
TTTCTCTGTACAAAGTTGCAGG | -0.634
TTCCTCGTCACATGACTGCTTT | -0.353
TTACAAAAGAAAATTTTGCTTA | -0.204
TTATCTACACAAAACATCCTAT | -0.185
TTCTACACTCTCACACAGTTGT | 0.376
TTTATCTACACAAAACATCCTA | 0.114
TTAAGTTAAAACATATCACAAA | -1.23
TTGACCAGTATGTAACAAGAAT | -1.1
TTGGTAGCAATGCTTGTCCTCC | -0.441

What follows are sequences tested against OXGR1 in the same assay as above. Details: shRNA.

Sequence | sensor-assay potency score (higher = more potent)
TAATTTTCTTTGCTTGCTCAAG | -1.24
TTCAGCATAATGATGGTGCTGC | 0.6
TACAGGTTGAAATGGAAGCTGA | -0.61
TTGAGTTCATCCGAACTGGTGA | 0.378
TAATAGTATTGAGTTCATCCGA | -0.637
TGAATGATCACACAGTAGCGGA | -1.12
TTTCTTTGCTTGCTCAAGGTTC | -0.282
TACAACTGCACATCGAGTTTTG | -0.712
AATAGTATTGAGTTCATCCGAA | -0.145
TTGAAATGGAAGCTGAAGCGGA | 0.195
TTACTTTGCATCTCACTGTTGA | 0.106
TTGCATCTCACTGTTGAGCAGA | -0.0433

The sequences below were run against OXSR1 in the same assay as above. Details: shRNA.

Sequence | sensor-assay potency score (higher = more potent)
TCTTGGTTTCTTGTGAACCTGA | -0.403
TTTCTTTATCTTGAACACCAGT | -0.815
TAATCTTAGTACTAGACTGATT | -1.17
TTCATCATCACTCCACTCCCAG | -0.375
TTGTCTGTAAAAACAATCCAAA | -1.04
TTGAAGAAATTCTTTATTCTTT | -0.617
TTTGATTGCCACTTTCTCCTTT | 0.477
TTAATCTTAGTACTAGACTGAT | -0.309
TATCTGAGCCTTCGACACCAGA | -1.2
TTTACTAACGGAACTCTGGGGA | 0.644
TTTCTTGTGAACCTGATCCTGA | 0.134
TATTGATTCTTTCACTCGGGGA | -0.811

Each sequence was assayed against P2RX3 in the same assay as above. Details: shRNA.

Sequence | sensor-assay potency score (higher = more potent)
TTGATGATCCCGATGGTCCAGC | -0.677
TTGAGCAGGATGATGTCACAGA | 0.136
TACCTGGTAAGCCTTCTCGTGC | -1.6
TTGTCCAAGTCGCACACCCAGC | -1.44
TTCACCTTGGTTACCACCGAGG | -0.997
TTCCACTGTGTCCACCTCCGTG | -1.06
